Reference: ChEMBL document CHEMBL4513216, “Probing the Open Global Health Chemical Diversity Library for Multistage-Active Starting Points for Next-Generation Antimalarials” (ACS Infect Dis, 2020)
Out of some 68,000 compounds screened, about 2,700 (4%) showed an effect of 50% or more. For the sample, strong results were picked, then their nearest neighbours and some compounds at random.

The compounds below were run on Plasmodium berghei (assay: Screen against P. berghei liver stage (PbLuc), transformed with Luciferase, at 2uM). Details: tested at 2 uM.
Type: functional, HepG2

Row | Structure (SMILES) | INHIBITION
1 | O=C1CCC2(CCCN(C(=O)Cc3ccccc3)C2)N1 (stereo not drawn) | 60.05%
2 | O=C(Cc1ccc(CO)cc1)N1CCN(CC2CC2)[C@@H]2CS(=O)(=O)C[C@@H]21 | 63.46%
3 | O=C(c1c[nH]cn1)N1CCCn2c(nnc2Cn2cccc2)C1 | 26.44%
4 | CS(=O)(=O)NC(=O)c1ccn(-c2ccccc2Cl)n1 | -61.69%
5 | Cc1ccc(CC(=O)N2CCOCC2c2ncon2)cc1 (stereo not drawn) | 54.99%
6 | Cc1cc(NC(=O)C(C)Cn2cc(Br)cn2)no1 (stereo not drawn) | 0.55%
7 | N#Cc1cccc(CN2CC[C@@H]3CN(c4ncccn4)CCO[C@@H]3C2)c1 | 14.94%
8 | Cc1noc(C)c1CN1CC2(CCCCN2c2cncnc2)CC1=O (stereo not drawn) | 50.32%
9 | Cn1cc(C(=O)N2CCOc3ccccc32)ccc1=O | -31.6%
10 | COCC[C@]1(O)CCN(Cc2nc(C)c(C)s2)C[C@H]1C | 11.48%
11 | COc1ccc(CN2CC[C@H]3O[C@@H](C(=O)NCC4CC4)CC[C@H]32)cc1 | 44.4%
12 | COc1ccc(F)cc1C(=O)C1CCCN(Cc2cnc(C)s2)C1 (stereo not drawn) | 72.49%
13 | CC(c1ccc(C(=O)NCCc2nc(N)cc(O)n2)o1)N1CCCCC1 (stereo not drawn) | -24.78%
14 | CSCCN(C)Cc1ccc(F)cc1C#N | -63.41%
15 | Cc1ccn(CCC(=O)NCc2ccc(C)o2)n1 | 19.49%
16 | CN1C(=O)CCCC12CCCN(C(=O)c1cc(F)cc(F)c1)C2 (stereo not drawn) | 12.83%
17 | Cc1ccc(NC2CCN(C(=O)c3sccc3C3CC3)CC2)nn1 | 3.38%
18 | CNc1nc(CNC(=O)Nc2cccc(Cl)c2OC)cs1 | -4.43%
19 | CC(=O)N1CCn2c(nnc2C2CCCCN2Cc2ccccc2Cl)C1 (stereo not drawn) | -46.48%
20 | COc1ccnc(N2CCN(C(=O)c3cscn3)CC2)n1 | 50.98%
21 | COc1ccccc1Oc1ncccc1CNC(=O)[C@@H](N)CCO | 10.91%
22 | Cc1nnc(NC(=O)NCc2ccc(F)cc2)s1 | -12.41%
23 | C[C@]1(O)CCN(Cc2ncccc2F)C[C@@H]1Oc1cccc(F)c1 | 14.47%

Row | Structure (SMILES) | INHIBITION
24 | CN(Cc1noc(C2CC2)n1)C1CCN(Cc2nnc(C3CC3)o2)C1 (stereo not drawn) | 51.19%
25 | O=C(CC1CCCC1)N1CCC(c2nnc(-c3ccccn3)o2)CC1 | 9.09%
26 | Cc1ccc(C(=O)N(C)CC(=O)Nc2cccc(C)n2)cn1 | 23.76%
27 | CN1CCc2[nH]cnc2C12CCN(C(=O)c1noc3c1CCCC3)CC2 | -15.03%
28 | CCC(C)C(=O)Nc1ccc(CCN2CCOCC2)cc1 (stereo not drawn) | 31.65%
29 | O=C(NCc1nnc2n1CCCCC2)N1CCc2sccc2C1 | 32.11%
30 | CN(CC(=O)NC(Cc1ccsc1)c1cccnc1)Cc1cccnc1 (stereo not drawn) | -37.25%
31 | c1ccc(CCNC2CCc3ncnn3C2)nc1 (stereo not drawn) | -56.99%
32 | COc1cc(C2CC(=O)Nc3c2nc2n3CCCC2)ccc1O (stereo not drawn) | 0.1%
33 | Cn1cccc1C(=O)N1CCCN(CCCc2ccccc2)CC1 | -25.8%
34 | O=C(Nc1ccccc1-c1ccccc1)N1C[C@@H]2CNC[C@]2(C(=O)O)C1 | 14.54%
35 | c1cnc(NC[C@@H]2CCC[C@@H]3CN(Cc4cccnc4)C[C@@H]32)nc1 | 7.08%
36 | O=C(Cc1ccc2c(c1)OCCO2)N1CCCC(n2cncn2)C1 (stereo not drawn) | -7.15%
37 | Cc1nccn1CCC1CCN(C(C)C)CC1 | 4.53%
38 | CNS(=O)(=O)c1ccc(C(=O)NCCc2ccccn2)cc1 | 62.46%
39 | Cc1noc(C)c1CN1CCc2ncnc(-c3ccoc3)c2CC1 | -15.88%
40 | CC(C)NC(=O)CC(C)NCc1cc(Cl)ccc1F (stereo not drawn) | 52.51%
41 | CCCC(NC(=O)c1cncc(C)c1)c1nnn[nH]1 (stereo not drawn) | -10.41%
42 | CC(=O)Nc1ccc(F)c(S(=O)(=O)NC(C)(C)C)c1 | -1.87%
43 | CCS(=O)(=O)CCNC(=O)[C@@]12CNC[C@@H]1CN(C1CCCC1)C2 | -13.8%
44 | COCCn1/c(=N\C(=O)CN(C)S(C)(=O)=O)sc2cc(Cl)ccc21 | 52.05%
45 | NC(=O)c1cc(C2CCCN(C(=O)CCc3ccccn3)C2)n[nH]1 (stereo not drawn) | -0.71%
46 | Cn1cccc1CN1CCC2(CC1)CN(c1ccccc1)C(=O)CO2 | 40.64%

Row | Structure (SMILES) | INHIBITION
47 | CC(=O)N[C@@H]1CN(C(=O)c2csc(C(C)C)n2)C[C@H]1C(C)C | 3.62%
48 | COCCN1CC2(CCOCC2)c2cc(NC(=O)C3CC=CC3)ccc21 | 26.31%
49 | Cn1nccc1C(=O)N1CCC(c2ncc(Cl)cc2S(C)(=O)=O)CC1 | 76.78%
50 | CCc1nc(NC2CCCN(C(=O)c3cccs3)C2)c2cnn(C)c2n1 (stereo not drawn) | -33.35%
51 | COc1ccc(CN2CCCC3(CCN(c4ccsc4)C3=O)C2)cc1 (stereo not drawn) | 7.21%
52 | CCN(Cc1ccc(C#N)cc1F)C(=O)C(C)(C)C | 0.53%
53 | COc1cccc2c1OCC(C(=O)NCCn1nc(C)c(Cl)c1C)C2 (stereo not drawn) | 24.36%
54 | CCc1cc(N2CCC(n3cc(C(=O)NC4CC4)nn3)CC2)ncn1 | 52.66%
55 | O=C(CCC1CCCC1)N1CCC(c2cc3ncccc3c(O)n2)CC1 | 22.39%
56 | O=C(C1CNCCO1)N1CCC(c2cc(N3CCCC3)ncn2)CC1 (stereo not drawn) | 37.15%
57 | c1cnc(NCc2cncc3c2CCN(Cc2ccsc2)C3)nc1 | 46.11%
58 | O=C(c1ccoc1)N1CCc2ncc(Cn3cccn3)n2CC1 | 50.17%
59 | CCCn1cc(-c2cc(-c3c[nH]cn3)c(C#N)c(N)n2)c(C)n1 | 38.15%
60 | CN(C)C(=O)CN1C[C@H]2CC[C@@H](C1)N(Cc1ccccc1OCCO)C2 | 5.28%
61 | COc1c(CNC2CCc3cc(F)ccc32)c(C(C)C)nn1C (stereo not drawn) | -52.77%
62 | O=C(Cc1cccs1)N1CC[C@H]2[C@H]1CCN2Cc1cccnc1 | 7.33%
63 | CCc1nc(CN2CCCC(NCc3nc(C)c(C)o3)C2)no1 (stereo not drawn) | 36.73%
64 | Cc1nn(C)c2nc(C3CC3)c(Cl)c(C(=O)O)c12 | 52.23%
65 | CC(C)NC(=O)CC1[C@H]2CN(C(=O)Cc3ccccn3)C[C@@H]12 (stereo partly drawn) | 33.39%
66 | COC(=O)C1CCN(C(=O)Cn2ccc(-c3ccccc3)n2)CC1 | -7.16%
67 | Cn1cc(C2CCCN2C(=O)CS(=O)(=O)C2CCCC2)cn1 (stereo not drawn) | -0.06%
68 | Clc1ccccc1C1CN(CCc2ccncc2)CCO1 (stereo not drawn) | -35.92%
